# Bioassay records (PubChem)
# RGS8-Gao: human RGS8-Galphao interaction regulation; 220,000 tested, 0.34% active; multiplexed bead flow cytometry, RGS8-Galphao binding; actives lie on both sides; response (percent of control binding), % at 10 µM; AID 1423; in the data active = response below about 60% or above about 140%; inactive = in between;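 note: Galphao activated as the GDP aluminium fluoride complex binding bead-coupled RGS8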
# Target sequence (P09471 whole entry, looked up): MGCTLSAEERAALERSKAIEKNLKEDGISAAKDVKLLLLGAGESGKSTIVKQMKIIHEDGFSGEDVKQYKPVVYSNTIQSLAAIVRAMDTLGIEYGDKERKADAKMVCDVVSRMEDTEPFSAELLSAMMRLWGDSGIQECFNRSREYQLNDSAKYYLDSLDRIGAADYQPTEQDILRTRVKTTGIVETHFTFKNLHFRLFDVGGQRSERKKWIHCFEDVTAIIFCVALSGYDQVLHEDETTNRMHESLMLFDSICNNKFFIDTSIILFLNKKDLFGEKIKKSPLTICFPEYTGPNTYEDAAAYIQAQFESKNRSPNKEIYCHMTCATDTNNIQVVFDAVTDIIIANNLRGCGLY
# RGS16-Gao HTS: modulates binding between human RGS16 and Galphao. binding response (% of control), % at 10 µM. 220,000 tested, 0.38% active. bead-based flow cytometry RGS16-Galphao binding, fluorescence; actives lie on both sides. O15492+P09471;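 note: Galphao activated by GDP with aluminum fluoride before binding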
# RGS7-Gao: modulates binding of RGS7 to human Galphao. P09471. Multiplexed bead flow cytometry; actives lie on both sides. 220,000 tested, 0.35% active. AID 1439. binding response (% of control), % at 10 µM; in the data active = binding response below about 49% or above about 150%; inconclusive = no clear call, values can overlap the other calls; inactive = in between;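 note: fluorescent Galphao held in activated GDP-AlF4 state binding bead-coupled RGS7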
# RGS4-Gao reg: modulates binding of RGS4 to human Galphao; binding response (% of control), % at 10 µM; Multiplexed bead flow cytometry; actives lie on both sides; P09471; 220,000 tested, 0.33% active; in the data active = binding response below about 49% or above about 150%; inactive = in between;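 note: fluorescent Galphao activated with aluminum fluoride binding bead-coupled RGS4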
# RGS-Gao: RGS4-Galphao interaction regulator (human) | AID 1504 | multiplexed bead flow cytometry, RGS–Galpha-o binding | 1,600 tested, 99% active | shares compounds with RGS16-Gao HTS | RGS4–Galpha-o binding response, % at 10 µM;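 note: fluorescently labeled Galpha-o bound to GDP with aluminium fluoride binding biotinylated RGS beads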
# Avidin counter: interferes with biotinylated probe binding to avidin beads; shares compounds with RGS16-Gao HTS; streptavidin beads, fluorescein-biotin binding, flow cytometry; inhibition, % at 10 µM; 1,700 tested, under 10 active; AID 1783;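 active = inhibition above 50%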;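 note: median green fluorescence of gated singlet beads compared with DMSO control wells; 0% = DMSO wells and 100% = complete loss of bead fluorescence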
# RGS8-Gao confirm: confirmation of regulators of human RGS8-Galphao interaction; 1,700 tested, 3% active; bead-based flow cytometry RGS8-Galphao binding, fluorescence; actives lie on both sides; binding response (% of control), % at 10 µM; shares compounds with RGS16-Gao HTS; in the data active = binding response below about 72% or above about 130%; inactive = in between;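 note: Galphao activated as GDP AlF4 complex before binding bead RGS8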
# RGS7-Gao confirm: RGS7-Galphao interaction regulation, single point confirmation; shares compounds with RGS16-Gao HTS; response (percent of control binding), % at 10 µM; 1,700 tested, 7.8% active; AID 1837; bead-based flow cytometry RGS7-Galphao binding; actives lie on both sides; in the data active = response below about 75% or above about 130%; inactive = in between;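 note: fluorescent Galphao activated with GDP and aluminum fluoride binding bead-coupled RGS7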
# RGS16-Gao conf: confirmation of regulators of human RGS16-Galphao interaction; shares compounds with RGS16-Gao HTS; response (% of control binding), % at 10 µM; 1,700 tested, 4% active; bead-based flow cytometry, RGS16-Galphao binding; actives lie on both sides; in the data active = response below about 74% or above about 130%; inactive = in between;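 note: Galphao activated as the GDP aluminium fluoride complex binding bead-coupled RGS16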
# RGS4-Gao confirm: RGS4-Galphao interaction regulation, single point confirmation | shares compounds with RGS16-Gao HTS | RGS4-Galphao binding, multiplexed bead flow cytometry; actives lie on both sides | binding response (% of control), % at 10 µM | 1,700 tested, 4% active; in the data active = binding response below about 74% or above about 130%; inactive = in between
# RGS19-Gao single: RGS19-Galphao interaction regulation, single point confirmation. shares compounds with RGS16-Gao HTS. response (percent of control binding), % at 10 µM. 1,700 tested, 5% active. bead-based flow cytometry RGS19-Galphao binding; actives lie on both sides; in the data active = response below about 50% or above about 160%; inactive = in between;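 note: 100% = no compound control and 0% = blank background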
# Target sequence (P09471 whole entry, looked up): as above
# Target sequence (P49795 whole entry, looked up): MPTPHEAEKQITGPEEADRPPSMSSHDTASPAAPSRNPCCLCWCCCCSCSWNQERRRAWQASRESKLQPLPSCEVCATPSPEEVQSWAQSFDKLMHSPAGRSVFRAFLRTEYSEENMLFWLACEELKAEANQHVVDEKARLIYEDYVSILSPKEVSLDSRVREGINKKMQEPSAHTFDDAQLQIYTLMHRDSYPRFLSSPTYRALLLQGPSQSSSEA
# An asterisk follows results filed as active; i = inactive; ? = inconclusive; . = no result given; + = active, no number; [ ] = another dose, or the depositor's remark. Sampled rows, rich in hits. Any-hit rate of the full collection: about 0.78%. Unless noted, the rule behind the calls is not given here.
SMILES,RGS8-Gao,RGS16-Gao HTS,RGS7-Gao,RGS4-Gao reg,Avidin counter,RGS8-Gao confirm,RGS7-Gao confirm,RGS16-Gao conf,RGS4-Gao confirm,RGS19-Gao single,others
COc1ccccc1OCc1ccc(C(=O)NC(C)(C)C)o1,97,101,98,100,.,.,.,.,.,.,
O=C(O)C1CCCCC1C(=O)Nc1cc(Cl)ccc1Cl (stereo not drawn),59*,99,49*,87,1,100,102,101,102,105,RGS-Gao=87*
O=C(O)C1CCCCC1C(=O)Nc1ccc(Cl)cc1Cl (stereo not drawn),98,90,91,90,.,.,.,.,.,.,
O=c1[nH]c2ccc(NC(=S)Nc3ccc(F)cc3)cc2[nH]1,106,102,?,107,.,.,.,.,.,.,
N=C1C2=C3Sc4ccccc4N3CCCC2=NN1c1cccc(S(=O)(=O)O)c1,8.6*,-6.4*,?,-11*,-1,100,97,100,99,85,
COc1ccc(CNC(=O)CN(c2cc(C)cc(C)c2)S(=O)(=O)c2c(C)noc2C)cc1,105,105,106,102,.,.,.,.,.,.,
O=C(Cc1n[nH]c(=O)c2ccccc12)OCC(=O)c1ccc2c(c1)OCCO2,104,114,105,102,.,.,.,.,.,.,
C=CCN(CC(=O)NCc1ccccc1)C(=O)c1csnn1,.,.,.,.,1,100,100,99,100,91,
CC(=O)c1c(C)[nH]c(C(=O)CSc2nnc(-c3ccco3)o2)c1C,100,100,?,100,.,.,.,.,.,.,
Cc1ccc(NC(=O)c2c(C(=O)Nc3ccccc3)sc3nc(C)cc(=O)n23)cc1,101,97,97,99,.,.,.,.,.,.,
COc1ccc(CNC(=O)c2c(F)c(F)c(F)c(F)c2F)cc1,58*,97,51,93,0,99,92,100,97,91,RGS-Gao=93*
Cc1cc(=O)oc2c(CN(CC(C)C)CC(C)C)c(O)ccc12,144*[activator],249,115,119,i,99,103,100,101,99,RGS-Gao=119*
CCN(CC)S(=O)(=O)c1ccc2c(c1)nc(CCC(=O)Nc1ccc3c(c1)OCO3)n2CC,71,20*,88,82,-1,100,87,98,92,102,RGS-Gao=82*
O=C(NCc1ccc2c(c1)OCO2)c1ccc(CSCc2ccccc2Cl)o1,75,9,48*,54,1,98,101,101,103,106,RGS-Gao=54*
Cc1[nH]c2ccccc2c1/C=N/Nc1ccc([N+](=O)[O-])cc1S(=O)(=O)Nc1ccc(Cl)cc1,103,126,128,131,.,.,.,.,.,.,
Cc1c(Br)c(C(F)(F)F)nn1CC(=O)NCc1ccccc1,127,203*[activator],110,109,-1,102,101,102,102,90,RGS-Gao=109*
CCCc1ccc(C(=O)NC(=O)c2ccccc2O)cc1,53*,32,?,33*,-1,100,98,98,99,102,
Cc1cc2nc(C(C)(C)C)cc(N)n2n1,104,105,?,104,.,.,.,.,.,.,
Cc1ccc(NC(=S)N(CCCN2CCCC2)Cc2cccn2Cc2ccc(Cl)cc2)cc1Cl,117,113,165*[activator],150,1,104,103,97,103,98,RGS-Gao=150*
Nc1cccc(CCc2nc3cc4ccccc4cc3[nH]2)c1,70,8.6*,83,89,-1,98,93,94,97,108,RGS-Gao=89*
CN1CCN(CCCNC(=O)c2ccc3c(c2)N(Cc2ccccc2)CCS3)CC1,145*[activator],140,134,142,0,102,105,102,102,105,RGS-Gao=142*
COc1ccc(-n2ncc3c(=O)n(CC(=O)Nc4ccc(S(=O)(=O)N5CCOCC5)cc4)cnc32)cc1,99,97,97,99,.,.,.,.,.,.,
O=C(CSc1nc2ccccc2c2nc3ccccc3n12)NCc1ccco1,100,103,93,97,.,.,.,.,.,.,
COc1c(Cl)cc(C(=O)Nc2ccccc2-c2ccccc2)cc1Cl,88,101,104,112,.,.,.,.,.,.,
CCCN1C(=O)C2(SC(NC(C)=O)=NN2C(C)=O)c2cc(C)cc(C)c21 (stereo not drawn),79,96,?,98,4,110,98,113,100,99,
SMILES,RGS8-Gao,RGS16-Gao HTS,RGS7-Gao,RGS4-Gao reg,Avidin counter,RGS8-Gao confirm,RGS7-Gao confirm,RGS16-Gao conf,RGS4-Gao confirm,RGS19-Gao single,others
O=C(OCC(=O)N1CCc2ccccc21)c1ccccc1,103,106,103,106,.,.,.,.,.,.,
CN(C)c1cccc(C(=O)Nc2cc(C(F)(F)F)ccc2-n2cnc3ccccc32)c1,127,197*[activator],115,106,0,100,97,98,99,103,RGS-Gao=106*
CCN(CC)S(=O)(=O)c1ccc(Cl)c(C(=O)Oc2cccc(-c3cnc4ccccc4n3)c2)c1,97,93,99,101,.,.,.,.,.,.,
S=c1[nH]ccn1-c1cccc(Cl)c1Cl,102,102,?,104,.,.,.,.,.,.,
O=C(Cc1ccc(Br)cc1)OCC(=O)c1ccc2c(c1)OCCO2,54*,39,42*,47*,0,101,93,97,98,92,
CCOC(=O)N/N=C\c1ccc(-c2cccc(C(F)(F)F)c2)o1,103,100,104,103,.,.,.,.,.,.,
CCOc1ccc(CN2CCN(c3cc(C)nc4c5c(C)cc(C)nc5nn34)CC2)cc1,102,100,100,102,.,.,.,.,.,.,
COc1ccccc1-c1ccc(=O)n(CC(=O)NCC2CCCO2)n1 (stereo not drawn),93,60,99,99,.,.,.,.,.,.,
O=[N+]([O-])c1ccc(Nc2nc(NC3CCCCC3)nc(N3CCCC3)n2)cc1,104,157,160*[activator],170*[activator],0,92,98,89,95,85,
c1ccc2c(c1)OCC(c1nnc3sc(-c4cnccn4)nn13)O2 (stereo not drawn),101,99,99,94,.,.,.,.,.,.,
Cc1cc(C(=O)CSc2nnc(-c3ccccc3)n2Cc2ccc3c(c2)OCO3)c(C)n1C,98,89,99,99,.,.,.,.,.,.,
CN(C)C(=O)c1cn(-c2ccccc2)c(=O)c2ccccc12,99,100,104,103,.,.,.,.,.,.,
CCn1ncc(Br)c1C(=O)Nc1ccc(C(=O)OC(C)C)cc1,103,92,102,99,.,.,.,.,.,.,
c1ccc2[nH]c(CSc3ncnc4c3oc3ccccc34)nc2c1,99,107,103,101,.,.,.,.,.,.,
O=C(NC(=O)c1ccccc1O)c1ccc(C(F)(F)F)cc1,100,94,?,93,.,.,.,.,.,.,
